An excerpt weighted towards active compounds, which were near 4.7% of everything screened.
VHR inh abs – VHR1 phosphatase inhibitors, primary screen, biochemical, absorbance, uHTS | Dual specificity protein phosphatase 3 (Homo sapiens), P51452 | recombinant VHR phosphatase, pNPP absorbance | inhibition, % at 13.3 µM | 290,000 compounds, 0.52% hits | AID 1654, 2009; in the data active = inhibition above about 50%
Mtb FBA inh – Mtb FBA enzyme inhibitors, primary screen, biochemical, fluorescence, strain H37Rv | Fructose-bisphosphate aldolase (Mycobacterium tuberculosis (strain ATCC 25618 / H37Rv)), … | purified M. tuberculosis FBA, fluorescence read-out | inhibition, % at 1 µM | 360,000 compounds, 2.3% hits; in the data active = inhibition above about 27%
GDH-TPI counter-1 – GDH-TPI coupling enzyme inhibitors, primary screen, artefact control for M. tuberculosis FBA inhibitor project, biochemical, absorbance, full deck; GDH-TPI coupled enzyme counterscreen, NADH absorbance; inhibition, % at 4.8 µM; 360,000 compounds, 1.2% hits; AID 588335, 2011
RecA splice inh – Mtb RecA intein splicing inhibitors, primary screen, biochemical, fluorescence, HTS. Protein RecA (Mycobacterium tuberculosis (strain ATCC 25618 / H37Rv)), P9WHJ3. cell-free RecA intein splicing. inhibition, % (no concentration beside the values). 290,000 compounds, 0.75% hits; in the data active = inhibition above about 30%
Target sequence (P9WHJ3 whole entry, looked up, canonical isoform): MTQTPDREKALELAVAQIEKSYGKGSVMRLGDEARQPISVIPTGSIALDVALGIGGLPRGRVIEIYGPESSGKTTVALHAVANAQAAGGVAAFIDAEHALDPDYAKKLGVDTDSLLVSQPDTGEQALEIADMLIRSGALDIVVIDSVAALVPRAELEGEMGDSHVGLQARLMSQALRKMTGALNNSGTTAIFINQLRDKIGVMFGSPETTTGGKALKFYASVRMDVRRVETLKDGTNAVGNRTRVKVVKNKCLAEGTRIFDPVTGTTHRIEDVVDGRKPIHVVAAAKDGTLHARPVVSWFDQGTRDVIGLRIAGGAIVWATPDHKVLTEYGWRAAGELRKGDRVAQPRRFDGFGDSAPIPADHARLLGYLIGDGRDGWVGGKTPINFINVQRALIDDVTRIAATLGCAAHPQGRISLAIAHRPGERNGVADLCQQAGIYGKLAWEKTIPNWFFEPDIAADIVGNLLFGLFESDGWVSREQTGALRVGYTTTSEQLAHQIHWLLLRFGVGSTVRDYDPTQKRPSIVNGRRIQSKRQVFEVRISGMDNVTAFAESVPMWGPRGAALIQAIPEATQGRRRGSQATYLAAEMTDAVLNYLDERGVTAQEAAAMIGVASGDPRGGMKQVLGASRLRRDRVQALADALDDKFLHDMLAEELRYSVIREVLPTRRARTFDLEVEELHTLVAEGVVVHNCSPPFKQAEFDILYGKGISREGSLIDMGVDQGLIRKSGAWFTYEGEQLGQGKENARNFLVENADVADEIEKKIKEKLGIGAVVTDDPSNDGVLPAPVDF
3CLpro inhibitor – SARS-CoV 3CLpro protease inhibitors, primary screen, biochemical, quenched FRET; recombinant SARS-CoV 3CLpro, quenched FRET peptide cleavage; inhibition, % at 6 µM; 290,000 compounds, 0.14% hits; in the data active = inhibition above about 12%
CCHF vOTU inh – CCHFV vOTU protease inhibitors, primary screen, biochemical, Pep-AMC substrate, fluorescence; AID 651958, 2012; Crimean-Congo hemorrhagic fever virus L polyprotein viral ovarian tumor (vOTU) protease …; inhibition, % at 11.5 µM; 370,000 compounds, 0.55% hits
Mtb FBA confirm – M. tuberculosis aldolase blockers, biochemical, fluorescence, strain H37Rv, confirmation; shares compounds with Mtb FBA inh; purified M. tuberculosis FBA, fluorescence read-out; inhibition, % at 1 µM; 5,600 compounds, 78% hits; in the data active = inhibition above about 27%
GDH-TPI counter-2 – GDH-TPI coupling enzyme inhibitors, artefact control for M. tuberculosis FBA inhibitor project, biochemical, fluorescence, high throughput | inhibition, % at 1 µM | 5,600 compounds, 81% hits | GDH-TPI coupled enzyme counterscreen | shares compounds with Mtb FBA inh; in the data active = inhibition above about 10%
GDH-TPI DR – GDH-TPI coupling enzyme inhibitors, dose response, artefact control for M. tuberculosis FBA inhibitor project, biochemical, fluorescence, IC50 | shares compounds with Mtb FBA inh | GDH-TPI coupled enzyme assay, artifact counterscreen | IC50, µM | 170 compounds, 79% hits | AID 652145, 2013; call rule not given here
Of the large screens only hits and unclear results are named; the others gave an inactive call (follow-up assays come after a bar, where shown). Cut-off read from the data, not from the text of the source, unless noted: active = inhibition above about 30%; inactive = the rest.

Nn1c(SCC(=O)Nc2nnc(-c3ccccc3)o2)nnc1C1CC1	Mtb FBA inh 44.9 (no result: VHR inh abs, 3CLpro inhibitor) | Mtb FBA confirm inactive | GDH-TPI counter-2 inactive
O=C(N/N=C/c1ccccc1F)c1cc2c(ccc3ccccc32)o1	Mtb FBA inh 30 | Mtb FBA confirm 54 | GDH-TPI counter-2 36
Cc1oc2cc(O)ccc2c(=O)c1Oc1ccc2ccccc2c1	Mtb FBA inh 111 | Mtb FBA confirm 53 | GDH-TPI counter-2 38
CCc1c(C)c2ccc(OCC(=O)NCC3CCC(C(=O)O)CC3)c(C)c2oc1=O (configuration not stated)	Mtb FBA inh 38.5 | Mtb FBA confirm 166.6 | GDH-TPI counter-2 133.7
c1cc(-c2ccc(N3CCOCC3)cc2)n2cnnc2c1	Mtb FBA inh 92 (no result: VHR inh abs, RecA splice inh, 3CLpro inhibitor) | Mtb FBA confirm 174 | GDH-TPI counter-2 151
COc1ccc2[nH]c3c(NCCCOC(C)C)ncnc3c2c1	Mtb FBA inh 99.5 | Mtb FBA confirm 63.1 | GDH-TPI counter-2 47.3
Cc1cc(OCC(=O)NCC(O)c2ccccc2)c2c3c(c(=O)oc2c1)CCC3 (configuration not stated)	none
O=C(c1cccc(Br)c1)N1CCC(Oc2cccnc2)CC1	none (no result: VHR inh abs, Mtb FBA inh, GDH-TPI counter-1, RecA splice inh, 3CLpro inhibitor)
Cc1ccc(NS(=O)(=O)c2cc(Br)cnc2N)c(Cl)c1	none
Nc1cc(Cl)ccc1C(=O)OCC(=O)NCC1CCCO1 (configuration not stated)	Mtb FBA inh 53 (no result: VHR inh abs, RecA splice inh, 3CLpro inhibitor) | Mtb FBA confirm 106 | GDH-TPI counter-2 74
Cc1ccc(C2C=C(c3ccccc3OC(F)F)Nc3ncnn32)cc1 (configuration not stated)	Mtb FBA inh 32 | Mtb FBA confirm 70 | GDH-TPI counter-2 68
COc1ccc(CC(=O)Nc2ccc(-c3cn4ccccc4n3)cc2)cc1OC	Mtb FBA inh 71.3 | Mtb FBA confirm inactive | GDH-TPI counter-2 inactive
COc1ccc(CNC(=S)Nc2ccc3nc(N4CCOCC4)cc(C)c3c2)cc1	Mtb FBA inh 31 | Mtb FBA confirm 33 | GDH-TPI counter-2 28
COc1cc(/C=N/Nc2ccccc2[N+](=O)[O-])cc(OC)c1O	none
Nc1ccc(-c2nc3ccc(-c4nc5ccccc5o4)cc3[nH]2)cc1	Mtb FBA inh 84, GDH-TPI counter-1 57 | Mtb FBA confirm 36 | GDH-TPI counter-2 25
O=C(O)[C@@H]1[C@H]2C[C@H]3c4[nH]c5ccccc5c4CCN3C[C@@H]2CC[C@@H]1O	none (no result: VHR inh abs, RecA splice inh, 3CLpro inhibitor)
COc1ccc2[nH]c(=O)c(-c3nnn(-c4ccccc4)n3)cc2c1	Mtb FBA inh 33.8 | Mtb FBA confirm 175.7 | GDH-TPI counter-2 128.1
COc1ccc(N2CCN(C(c3cccs3)C(C)NC(=O)C(=O)N3CCCC3)CC2)cc1 (configuration not stated)	none
O=C(CCN1C(=O)S/C(=C\c2cccs2)C1=O)Nc1nccs1	none
Cc1cc(C(=O)OCC(=O)c2cccs2)ccc1[N+](=O)[O-]	none (no result: VHR inh abs, RecA splice inh, 3CLpro inhibitor)
CCOC(=O)c1sc2cccc(F)c2c1N	Mtb FBA inh 103.2 | Mtb FBA confirm active | GDH-TPI counter-2 197.8
COc1ccc(CC(=O)Nc2cccc(-c3cn4ccccc4n3)c2)cc1	Mtb FBA inh 30.9 | Mtb FBA confirm 122.7 | GDH-TPI counter-2 85.8
Cc1c(Br)c(=O)oc2c(C)c(O)ccc12	Mtb FBA inh 41 | Mtb FBA confirm 196 | GDH-TPI counter-2 169
CCCCc1cc(=O)oc2cc(OCC(=O)Nc3ccccn3)ccc12	Mtb FBA inh 45.7 | Mtb FBA confirm 67.9 | GDH-TPI counter-2 57.9
N#Cc1c(NCCCO)nc(-c2ccccc2)c2c1CCCC2	Mtb FBA inh 51.5 | Mtb FBA confirm 57.5 | GDH-TPI counter-2 36.3
Cn1c(N)nc2ccccc2c1=O	Mtb FBA inh 28 | Mtb FBA confirm 34 | GDH-TPI counter-2 22
COc1ccc2cc(C(c3nnnn3C(C)(C)C)N3CCSCC3)c(=O)[nH]c2c1 (configuration not stated)	none
CCOc1ccc(N(CC(=O)Nc2ccccc2OC)S(C)(=O)=O)cc1	none
COc1ccccc1-c1noc2c1C(=O)N(Cc1cn(-c3ccccc3OC)nn1)CC2	none (no result: VHR inh abs, Mtb FBA inh, GDH-TPI counter-1, RecA splice inh, 3CLpro inhibitor)
N#Cc1c(N)n(CCOC(=O)c2cccc([N+](=O)[O-])c2)c2nc3ccccc3nc12	none
CC1(C)OC(=O)C2=C(CC(CCc3ccccc3)OC2c2cccc(C(F)(F)F)c2)O1 (configuration not stated)	none (no result: VHR inh abs, Mtb FBA inh, GDH-TPI counter-1, RecA splice inh, 3CLpro inhibitor)
Nc1ccc(-c2nc3ccc([N+](=O)[O-])cc3[nH]2)cc1	none
Nc1nonc1-n1nnc(C(=O)N/N=C/c2ccc(OCc3ccccc3)cc2)c1COc1ccc(F)cc1	none
COc1ccc(O)c(C(=O)CC(=O)c2ccc(F)cc2)c1	Mtb FBA inh 81 | Mtb FBA confirm 79 | GDH-TPI counter-2 52
CCCCC(=O)Oc1c(S(=O)(=O)c2ccccc2)c(C)nn1C(C)(C)C	none
CC1(C)S[C@@H]2[C@H](NC(=O)[C@H](N)c3ccccc3)C(=O)N2[C@H]1C(=O)OC1OC(=O)c2ccccc21 (some centres not stated)	Mtb FBA inh 66 (no result: VHR inh abs, RecA splice inh, 3CLpro inhibitor) | Mtb FBA confirm active | GDH-TPI counter-2 160
CCC(CO)Oc1cc(NC(=O)c2ccc(OC)cc2)c2ncn(C(C)C)c2c1 (configuration not stated)	none (no result: VHR inh abs, RecA splice inh, 3CLpro inhibitor)
Cc1cc(C)c(NC(=O)C2CC(=O)N(C3CCCC3)C2)c(C)c1 (configuration not stated)	none (no result: VHR inh abs, RecA splice inh, 3CLpro inhibitor)
O=C1N/C(=C/c2ccc(N3CCCC3)cc2)C(=O)N1c1ccccc1	none
CN(C)C1(CNC(=O)Nc2ccccc2)CCCCC1	none
COc1ccc(CN2C[C@@H](CO)O[C@@H](n3cnc4c(N5CCOCC5)ncnc43)C2)cc1	none (no result: VHR inh abs, RecA splice inh, 3CLpro inhibitor)
O=S(=O)(Nc1cccc(-c2cn3cccnc3n2)c1)c1ccc(Cl)cc1	Mtb FBA inh 56.4 | Mtb FBA confirm inactive | GDH-TPI counter-2 inactive
CCc1cc(C(=O)N2CCCC(CO)(Cc3ccc(F)cc3)C2)n(C)n1 (configuration not stated)	none
Cc1cc(=O)oc2c(C)c(OCC(=O)NCC3CCC(C(=O)O)CC3)ccc12 (configuration not stated)	none

Source: PubChem BioAssay (several laboratories)
